This passage reports inhibition results from PubChem BioAssay AID1445 (SRMLSC, 2008).

Usually inhibition stands for the change of the read-out against control, counted positive when it falls.

About 910 (0.41%) of roughly 220,000 compounds were called active. The entries come from a sample that favours actives as a whole. Entries with a potency or affinity are not part of this list. Values without a mark were called inactive.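 How the source made its calls: active means primary inhibition above the hit cutoff, then over 50% inhibition at one or more dose response concentrations (cut at about 23% in these data, passing the limit was not always enough); inconclusive means conflicting primary data, or primary hits not chosen for dose response; inactive means low primary inhibition, or under 50% at every dose.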

The target of the assay is Aminopeptidase N (Plasmodium falciparum (isolate 3D7)) (UniProt O96935). Put plainly: P. falciparum M1AAP inhibitors, biochemical, fluorogenic H-Leu-NHMec substrate, 1536-well (AID 1445).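 Further: plate controls were DMSO full reaction for no effect and no enzyme background for full effect.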 Conditions: recombinant M1AAP, H-Leu-NHMec fluorogenic kinetic assay.
Setting [1] is: at 30 µM, active compounds read high unless noted.

Sequence of Aminopeptidase N (Plasmodium falciparum (isolate 3D7)) (O96935 whole entry, looked up): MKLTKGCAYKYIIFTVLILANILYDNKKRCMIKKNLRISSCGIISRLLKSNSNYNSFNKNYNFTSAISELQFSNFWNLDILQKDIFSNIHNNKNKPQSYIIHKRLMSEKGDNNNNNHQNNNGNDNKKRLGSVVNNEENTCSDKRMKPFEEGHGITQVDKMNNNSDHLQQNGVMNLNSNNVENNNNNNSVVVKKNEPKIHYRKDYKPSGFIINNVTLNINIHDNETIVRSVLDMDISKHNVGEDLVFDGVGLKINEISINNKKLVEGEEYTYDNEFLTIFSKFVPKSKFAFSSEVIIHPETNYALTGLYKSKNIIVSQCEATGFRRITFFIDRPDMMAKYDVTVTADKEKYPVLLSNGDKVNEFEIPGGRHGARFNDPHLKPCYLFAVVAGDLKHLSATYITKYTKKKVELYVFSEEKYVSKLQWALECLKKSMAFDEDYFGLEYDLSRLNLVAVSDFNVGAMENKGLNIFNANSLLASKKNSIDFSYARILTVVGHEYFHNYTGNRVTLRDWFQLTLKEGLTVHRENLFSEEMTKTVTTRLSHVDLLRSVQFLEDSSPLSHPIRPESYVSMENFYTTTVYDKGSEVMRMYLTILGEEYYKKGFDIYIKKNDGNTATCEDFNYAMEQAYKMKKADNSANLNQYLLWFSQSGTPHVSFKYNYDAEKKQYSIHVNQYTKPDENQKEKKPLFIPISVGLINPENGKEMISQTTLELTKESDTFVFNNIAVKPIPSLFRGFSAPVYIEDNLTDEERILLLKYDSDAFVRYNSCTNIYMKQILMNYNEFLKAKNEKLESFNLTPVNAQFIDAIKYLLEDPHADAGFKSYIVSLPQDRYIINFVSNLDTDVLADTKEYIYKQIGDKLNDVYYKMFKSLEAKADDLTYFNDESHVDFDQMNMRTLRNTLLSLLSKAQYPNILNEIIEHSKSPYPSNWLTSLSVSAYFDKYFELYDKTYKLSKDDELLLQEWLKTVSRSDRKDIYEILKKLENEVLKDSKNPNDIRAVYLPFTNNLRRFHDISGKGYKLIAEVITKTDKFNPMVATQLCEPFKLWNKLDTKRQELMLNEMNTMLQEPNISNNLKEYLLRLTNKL

`CC1=CC2=NC(=O)/C(=C\c3cccn3CCOc3cc(C)cc(C)c3)C(=N)N2O1`: the inhibition under setting [1] is 4.33%. The same measure, in the same setting: under `N#C/C(=C/c1ccncc1)c1nc2ccccc2s1` stands -2.18%; under `O=C(O)c1c2c(nc3ccc(S(=O)(=O)N4CCC(C(=O)NC5CCCC5)CC4)cc13)CCCCC2`, 26.5% (active). On to `CCCc1ccc(OCc2ccc(C(=O)O)o2)c(OC)c1`, for which the inhibition under setting [1] is 1.24%. On the same count and under the same terms, then `COc1ccc(-c2cc(=O)c3c(O)c(OC)c(O)cc3o2)cc1`, with 17%; and `COc1cccc2[nH]c3c(=O)n(CCCN4CCOCC4)cnc3c12`, with 4.76%.

For the compound `CCCc1ccc(-c2ccc(F)c(N)c2)nc1`, under setting [1], the inhibition is 6.24%. Same read-out and setting: under `CCCCN(C)c1c(N2CCC(C(=O)OCC)CC2)c(=O)c1=O` stands 12.2%; under `COc1ccc(-c2ccc(N(C)C)cc2)cc1[C@H]1[C@H]2C=CC[C@@H](C)[C@@H]2C(=O)N1Cc1ccccc1`, 0.52%; under `O=C(O)c1ccccc1N/N=C/c1cc(Br)cc(Br)c1O`, 17.7%. On the same count and under the same terms, then `O=c1c(Cc2ccc(Cl)cc2)c(O)ccn1Cc1ccccc1`, with 1.46%; and `O=C(CN1CCC(C(=O)c2cccc(F)c2)CC1)NCc1cccs1`, with 11.7%. On the same count and under the same terms, then `O=C(CSc1ncnc2scc(-c3ccccc3)c12)Nc1ccc(C(=O)O)cc1`, with 7.21%; and `COC(=O)N1CCCc2cc(C)ccc21`, with -4.46%; and `CC(=O)c1cccc(NC(=O)N2CCCC2C(=O)Nc2cccc(C)c2)c1` (stereo not drawn), with 1.86%. As for `COc1ccc(Nc2nc(C(=O)N(CCO)Cc3ccccc3)cs2)cc1`, under setting [1], the inhibition was 0.85%. Still for that read-out and setting: under `Cc1ccc(NC(=O)CC2NCCN(Cc3ccccc3)C2=O)cc1` (stereo not drawn) stands 8.69%. Same read-out and setting: then `Cc1ccc(N(CC(=O)NN=C2CCN(C)CC2)S(=O)(=O)c2ccccc2)c(C)c1`, with -0.06%.

Take `O=C(Cn1cnc([N+](=O)[O-])n1)N/N=C/c1ccc2ccccc2c1`: the inhibition under setting [1] was 10.2%. The same measure, in the same setting: then `CCOC(=O)N1CCN(c2c(NCCCN(C)c3ccccc3)c(=O)c2=O)CC1`, with 6.93%; and `CCCc1nnc(NC(=O)Cn2c(=O)oc3ccccc32)s1`, with -0.7%; and `CCOC(=O)C(CC)/C(C)=N/NC(=O)c1ccc([N+](=O)[O-])cc1` (stereo not drawn), with 2.15%. Still for that read-out and setting: then `C=C1CCN([C@H](C(=O)NCc2ccco2)C(C)C)S(=O)(=O)c2ccccc21`, with 11%; and `COc1ccc(NC(=O)N2CCCC2C(=O)Nc2ccc(C)cc2)cc1` (stereo not drawn), with -3.34%; and `CC(=O)c1cccc(NC(=O)N2CCCC2C(=O)Nc2cc(C)ccc2C)c1` (stereo not drawn), with -1.28%. For the compound `CC1(C)CC(=O)C2=C(C1)N=C1SCCC(=O)N1C2c1cccc([N+](=O)[O-])c1` (stereo not drawn), the inhibition under setting [1] is 18%. For `Cc1c(NS(=O)(=O)c2ccc(C(=O)NCc3ccccc3)cc2)c(=O)n(-c2ccccc2)n1C`, the inhibition under setting [1] was 0.49%.

In the case of `Cc1c(NS(=O)(=O)c2cccc(C(=O)NCc3ccncc3)c2)c(=O)n(-c2ccccc2)n1C`, under setting [1], the inhibition was -2.28%.

As for `Cc1c(NC(=O)c2ccccc2NS(=O)(=O)c2ccc(Br)cc2)c(=O)n(-c2ccccc2)n1C`, the inhibition under setting [1] was 24.5% (active). As to `Cc1c(NC(=O)c2ccccc2NS(=O)(=O)c2ccc(F)cc2)c(=O)n(-c2ccccc2)n1C`, under setting [1], the inhibition was 20.1%. On the same count and under the same terms, then `CC(=O)Nc1ccc(S(=O)(=O)Nc2c(C)n(C)n(-c3ccccc3)c2=O)cc1`, with 0.31%. Regarding `Cc1ccc(S(=O)(=O)Nc2c(C)n(C)n(-c3ccccc3)c2=O)cc1C(=O)NCc1ccccn1`, the inhibition was 28.8% (active) (at 30 µM, active compounds read high) and 42.4% (at 100 µM (top of the series)).

Turning to `CC1=C(CCN2CCN(C(C)C)C(CCO)C2)C(C)(C)CCC1` (stereo not drawn), the inhibition under setting [1] is 2.23%. On the same count and under the same terms, then `CCn1c(Cn2nnc(-c3ccccc3)n2)nnc1SCC(=O)Nc1cccc(C(C)=O)c1`, with 0.07%. On the same count and under the same terms, then `COc1ccc(/C=N/NC(=O)c2cc(Br)ccc2O)cc1Cn1cc(Cl)cn1`, with 0.18%.

On to `O=c1[nH][nH]c(-c2ccccc2)c1C=Nc1ccc(C(F)(F)F)cc1`, for which, under setting [1], the inhibition was 2.58%. Still for that read-out and setting: then `CC1=C(C#N)c2nc(N)c(C#N)c(C)c2/C1=C\c1ccc(OCC(=O)O)c(Cl)c1`, with 11.5%; and `CC1=C(C#N)c2nc(N)c(C#N)c(C)c2/C1=C\c1ccc(C)cc1`, with 6.97%; and `COC(=O)c1ccc(/C=C/c2ccc3cccc(OC)c3n2)cc1`, with 20.2%.

`CSc1ccc(/C=C/c2ccc3cccc(O)c3n2)cc1`: under setting [1], the inhibition was 8.1%.

`O=C(COc1ccc(F)cc1)N(c1ccccn1)C1CCCCC1`: the inhibition under setting [1] is 2.11%. On the same count and under the same terms, then `COc1ccc(N2C(=O)C3CCCN3C2c2cccc(OC)c2OC)cc1` (stereo not drawn), with 3.05%; and `CCN(CC)CC(O)Cn1c(-c2ccccc2Cl)nc2ccccc21` (stereo not drawn), with 3.4%.

On to `Cc1ccc(CN2CCN(/N=C/c3ccc(C(F)(F)F)cc3)CC2)cc1`, for which the inhibition under setting [1] was 5.42%. On the same count and under the same terms, under `C#CCCOC(=O)N1C2=NC(C(=O)OC)=C(C(=O)OC)[C@@H]3N(Cc4ccccc4)c4ccccc4[C@]23C[C@H]1C(=O)OC` stands 8.52%; under `C#CCCOC(=O)N1C2=NC(C(=O)OC)=C(C(=O)OC)[C@@H]3N(C)c4ccccc4[C@]23C[C@H]1C(=O)OC`, 3.66%; under `COC(C[C@H](O)CC(=O)[C@H](C)OCc1ccccc1)OC`, 1.19%.

On to `COC(=O)c1sc2nc(-c3ccccc3)c3c(c2c1N)CCCC3`, for which the inhibition under setting [1] is 0.85%. On the same count and under the same terms, then `COc1ccc(CN(C)C(=S)Nc2ccc(OC(F)F)cc2)cc1`, with -1.27%. As for `O=C1CCCc2nc3nc4ccccc4n3cc21`, under setting [1], the inhibition is -2.88%.

With `CC1CCN(C(=O)CSc2nc(N)cc(N)n2)CC1`, under setting [1], the inhibition was -2.52%. The same measure, in the same setting: under `CCOc1ccc(-n2c(=S)sc3c(=O)[nH]c(SCC(=O)NCC4CCCO4)nc32)cc1` (stereo not drawn) stands 18.3%; under `CCOc1ccc2c(c1)c1nnc(SCC(=O)N3CCC(C)CC3)nc1n2C`, 7.57%. On the same count and under the same terms, under `CCOC(=O)CC(=O)CSc1nc2c(sc(=S)n2-c2ccccc2)c(=O)[nH]1` stands 21.4%. As to `CCOc1ccc(-n2c(=S)sc3c(=O)[nH]c(SCC(=O)NCc4ccco4)nc32)cc1`, the inhibition reads like this: (at 30 µM, active compounds read high) 29.8% (active); (at 100 µM (top of the series)) 46.1%. As for `CCN(CC)C(=O)CSc1nc2c(sc(=S)n2-c2ccccc2)c(=O)[nH]1`, under setting [1], the inhibition is 5.01%.

For the compound `CCOC(=O)CSc1nc2c(sc(=S)n2-c2ccc(OCC)cc2)c(=O)[nH]1`, the inhibition under setting [1] was 13.9%. Still for that read-out and setting: under `CCOC(=O)CSc1nc2c(sc(=S)n2-c2ccccc2)c(=O)[nH]1` stands 7.91%; under `CCOc1ccc(-n2c(=S)sc3c(=O)[nH]c(SCC(=O)NC(C)CC)nc32)cc1` (stereo not drawn), 11.5%; under `CCCc1ccc(OCC(=O)NNC(=O)c2cccnc2)cc1`, -2.33%. Regarding `Cc1cc(C(F)(F)F)nc(Nc2nc(C)c3ccccc3n2)n1`, the inhibition under setting [1] is 10.9%.

For `COc1cc2ccc(=O)oc2cc1OCC(O)C(C)(C)O` (stereo not drawn), the inhibition under setting [1] is 14.1%.

For the compound `COc1cccc(/C=N/Nc2nc3ccccc3n3cnnc23)c1`, the inhibition under setting [1] was 0.89%. Same read-out and setting: then `CCOC(=O)c1cc(-c2ccccc2)n(CCC(=O)N2CCN(c3ccc(OC)cc3)CC2)c1C`, with 5.67%; and `Cc1cc(C)n(/N=C/c2c[nH]c3ccccc23)c(=O)c1C#N`, with 5.27%. Still for that read-out and setting: then `CCc1ccc(NC(=O)CSc2nc3ccsc3c(=O)n2CCCCCC(=O)O)cc1`, with -11.3%. With `COc1cc(NC(C)=O)ccc1-c1cc2ccccc2oc1=O`, the inhibition under setting [1] is 4%. Take `COc1ccc(NC(=O)C2CCC(=O)N2)cc1` (stereo not drawn): the inhibition under setting [1] was 3.48%.

On to `COc1ccc(C(C(=O)NC(C)(C)C)N(C(=O)CNC(=O)c2cccs2)c2ccc(C)cc2)cc1OC` (stereo not drawn), for which the inhibition under setting [1] was -2.96%.

`O=C(COC(=O)c1ccc(Cl)nc1)Nc1ccc(S(=O)(=O)N2CCCC2)cc1`: under setting [1], the inhibition was 9.72%.

Consider `Nc1ccc(C23CC4CC(CC(C4)C2)C3)cc1`, for which, under setting [1], the inhibition was 1.15%. The same measure, in the same setting: under `CCOC(=O)c1cnc2c(-c3ccc(Cl)cc3)cnn2c1C` stands -12.2%; under `CC(=O)c1cnc2c(-c3ccc(Cl)cc3)cnn2c1C`, -0.05%. Still for that read-out and setting: then `CC(C)(C)C(=O)NC(=S)Nc1ccc(F)cc1`, with 4.15%; and `O=c1cc(-c2ccc(F)cc2F)[nH]c2ccccc12`, with -3.62%. The same measure, in the same setting: then `O=c1cc(CSc2ccc(S(=O)(=O)N3CCCCC3)cn2)nc2sccn12`, with 24.1% (active).

Take `CC(C)NC(=O)CSc1nnc(COc2ccccc2Cl)o1`: under setting [1], the inhibition is 8.56%. The same measure, in the same setting: then `O=c1cc(CSc2nnc(COc3ccccc3Cl)o2)nc2sccn12`, with 25.3% (active).

For `O=c1cc(CSc2nc3cc(Cl)ccc3o2)nc2sccn12`, the inhibition under setting [1] was 4.21%. Consider `O=c1cc(CN2CCN(S(=O)(=O)c3ccccc3)CC2)nc2sccn12`, for which the inhibition under setting [1] was -0.76%. On the same count and under the same terms, then `O=c1cc(CN2CCN(S(=O)(=O)c3ccc4ccccc4c3)CC2)nc2sccn12`, with -6.82%; and `CN(C)CCCNS(=O)(=O)c1cc(Cl)c(Cl)cc1Cl`, with 0.71%. The same measure, in the same setting: under `C#CCOC(=O)Nc1ccc(OCC(F)(F)F)nc1` stands -3.37%; under `O=C(O)Cc1cc(C(=O)Nc2ccc(Br)cc2)sc1-c1ccccc1`, 8.41%. On the same count and under the same terms, then `COc1ccc([N+](=O)[O-])cc1NC(=O)C(C)OC(=O)c1cccnc1` (stereo not drawn), with -3.23%; and `CC(C)[C@H](NC(=O)c1ccc(Cl)c([N+](=O)[O-])c1)C(=O)NCc1ccc(F)cc1`, with 3.78%. As to `Cc1cc(NC(=O)c2ccco2)ncc1NC(=O)Cc1ccccc1`, the inhibition under setting [1] is 0.67%.

On to `Cc1cc(NC(=O)c2ccco2)ncc1NC(=O)CCc1ccccc1`, for which the inhibition under setting [1] was 29.7% (active). On the same count and under the same terms, under `Cc1cc(NC(=O)c2ccccc2)ncc1NC(=O)c1ccco1` stands 5.34%; under `CC1CCCC(NC(=O)CCn2c(=S)oc3ccccc32)C1C` (stereo not drawn), 3.48%; under `Cc1ccc(-n2c(-c3nn(C)c(C)c3Cl)n[nH]c2=S)cc1`, 1.9%.
